This excerpt belongs to a sample that is enriched for hits.
AmpC detergent = qHTS Inhibitors of AmpC Beta-Lactamase (assay with detergent); Potency, µM (titrated, usually from 114 µM), inactives show top-dose activity change, negative = inhibition, hits mostly inhibitors; P00811; AID 485294, 2010; 0.041% of 370,000 active; AmpC hydrolysis of nitrocefin, absorbance 480 nm, 0.01% Triton;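 note: potency is the fitted concentration of half-maximal effect; 0% = no-compound wells and -100% = no-enzyme wells; nearly all actives have a fitted effect of over 25% in size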
Target sequence (P00811 whole entry, looked up): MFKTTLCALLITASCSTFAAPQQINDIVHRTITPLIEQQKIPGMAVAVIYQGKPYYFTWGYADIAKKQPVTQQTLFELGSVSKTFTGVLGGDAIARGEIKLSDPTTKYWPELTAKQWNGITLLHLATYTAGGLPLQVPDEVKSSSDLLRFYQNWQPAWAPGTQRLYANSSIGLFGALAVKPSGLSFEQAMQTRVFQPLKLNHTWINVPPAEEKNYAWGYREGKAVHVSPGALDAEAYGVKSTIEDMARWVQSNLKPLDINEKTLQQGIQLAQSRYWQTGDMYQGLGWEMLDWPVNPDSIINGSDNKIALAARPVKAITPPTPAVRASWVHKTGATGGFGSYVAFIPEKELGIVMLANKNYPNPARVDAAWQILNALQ
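AmpC (5.3 nM in the dispensed reagent) in 20 mM phosphate pH 7.0 with 0.01% (detergent screen) or 0.0001% Triton X-100 was preincubated with compounds for 15 min at room temperature. Nitrocefin was then added from an 800 uM solution, and hydrolysis was followed at 480 nm.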
AMA1-RON2 inh = qHTS for Inhibitors of AMA1-RON; Towards Development of Antimalarial Drug Lead: Primary Screen | AlphaScreen AMA1-biotinylated RON2 peptide binding | Potency, µM (titrated, usually from 58.2 µM), inactives show at the top dose activity change, negative = inhibition, actives largely listed as inhibitors | 0.2% of 360,000 active | AID 720542, 2013;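 note: potency is the fitted concentration of half-maximal effect; 0% = vehicle wells and -100% = peptide control; nearly all actives have a fitted effect of over 45% in size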
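AMA1 (3D7) with his tag at 25 nM final met compounds first, then biotinylated RON2 peptide at 25 nM; detection used donor plus acceptor beads, 10 µg/mL apiece, read by AlphaScreen after 30 min at room temperature.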
Shiga toxin inh = A qHTS for Small Molecule Inhibitors of Shiga Toxin | Vero cells, Shiga toxin protein synthesis inhibition reporter | inhibition, % at 38.7 µM | 9.2% of 290,000 active; in the data active = inhibition mostly above about 28%, no sharp cut-off; inactive = mostly below about 43%; note: 0% is about no effect
Cycloheximide cs = Cycloheximide Counterscreen for Small Molecule Inhibitors of Shiga Toxin; 12% of 300,000 active; AID 2314, 2010; max response, %; cell reporter, cycloheximide protein synthesis inhibition counterscreen; in the data active = max response mostly above about 13%, no sharp cut-off; inactive = mostly below about 14%; note: read at 38.3 µM for the half of the compounds with a filed dose; 0% is about no effect
AmpC no deterg = qHTS Inhibitors of AmpC Beta-Lactamase (assay without detergent); P00811; AmpC nitrocefin hydrolysis, absorbance 480 nm, 0.0001% Triton; Potency, µM (doses to about 57.1 µM), inactives show top-dose activity change, negative = inhibition, usual class: inhibitors; 0.52% of 330,000 active; AID 485341, 2010;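 note: potency is the fitted concentration of half-maximal effect; plate controls were no compound for no effect and no enzyme for full effect; nearly all actives have a fitted effect of over 20% in size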
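AmpC (5.3 nM in the dispensed reagent) in 20 mM phosphate pH 7.0 with 0.01% (detergent screen) or 0.0001% Triton X-100 was preincubated with compounds for 15 min at room temperature. Nitrocefin was then added from an 800 uM solution, and hydrolysis was followed at 480 nm.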
SARS PLpro yeast = qHTS of Yeast-based Assay for SARS-CoV PLP; Potency, µM (series often up to 32.9 µM), inactives show top-dose activity, positive = growth rescue, actives largely listed as activators; S. cerevisiae expressing SARS-CoV PLpro, growth rescue; 0.19% of 330,000 active; AID 485353, 2010; calls by dose curve; note: potency is the fitted concentration of half-maximal effect; 0% is about no effect; nearly all actives have a fitted effect of over 55% in size
* = called active by the depositor; ? = inconclusive; / = not tested or not shown; + = active, no number; [ ] = another dose, or the depositor's remark. Unless noted, calls come from the whole dose curve; as a rule, active = well fitted curve in the direction sought with a large enough effect; inconclusive = small, poorly fitted or top-dose-only effect, or another doubt; inactive = no such curve, though single readings can be large; an effect the other way counts as inactive or inconclusive.

SMILES	AmpC detergent	AMA1-RON2 inh	Shiga toxin inh	Cycloheximide cs	AmpC no deterg	SARS PLpro yeast
Cc1cc(/C=C2/NC(=O)NC2=O)c(C)n1-c1ccccn1	-8%	-2%	19	19*	-18%	-17%
Cn1ncc2cc(NC(=S)NC(=O)c3ccccc3)ccc21	-13%	8%	86*	43*	-14%	3%
S=C(NNC(=S)Nc1ccccc1)Nc1ccccc1	0%	0%	56*	42*	-25%	0%
Cc1ccccc1C(=O)OC1OC(=O)C(Cl)=C1N1CCOCC1 (centres undefined)	4µM*	0%	8	3	2.8µM*	-19%
CN(C)S(=O)(=O)c1ccc(N2CCCC2)c(C(=O)OCC(=O)NC2CCCCC2)c1	?	17%	/	/	23%	-2%
COc1cc(NC(=O)c2cccs2)c(C(=O)OCC(=O)NCc2ccco2)cc1OC	-11%	-6%	-6	11	36%	3%
COc1ccc(C(=O)/C=C/Nc2ccc(S(N)(=O)=O)cc2)cc1OC	-5%	-8%	32	14*	-4%	-1%
CCCCNC(=O)CCC(=O)Nc1ccc2nc(N3CCOCC3)cc(C)c2c1	-2%	-3%	-6	13	-1%	-7%
CN(C)S(=O)(=O)c1ccc2[nH]cc(/C=C/c3nc4ccccc4c(=O)n3-c3ccccc3)c2c1	-11%	0%	-13	6	-10%	2%
CC(=O)Nc1nonc1NC(=O)c1ccc(C(C)(C)C)cc1	3%	1%	58*	20*	-30%	-4%
O=C(CSc1nc2ccccc2o1)Nc1cc(C(F)(F)F)ccc1N1CCOCC1	-13%	-11%	-12	-3	-5%	-13%
CCc1ccccc1Nc1nc(N)nc(CSc2nnnn2C)n1	-1%	11%	18	10	-35%	-1%
O=C(N/N=C/c1cccc2nccnc12)c1ccccc1O	8%	112%	37*	19*	-21%	-2%
Cc1cc(OCC(=O)N2CCOCC2)ccc1NC(=O)c1ccccc1C	5%	0%	19	21*	8%	-1%
Cc1ccnc(NC(=O)c2ccc(N3C(=O)CCC3=O)cc2)c1	-2%	-16%	49*	45*	3%	-12%
O=[N+]([O-])c1ccc2nc(N3CCCC3)sc2c1	-2%	0%	68*	29*	4%	1%
O=C(Nc1cnn(Cc2ccc(F)cc2)c1)c1cc(-c2cccs2)on1	?	-9%	-13	8	-32%	7%
CCc1ccc(O)c(N=Cc2cccc(C)c2O)c1	-7%	30%	47	27*	?	-11%
c1ccc(CNc2ccc3ccccc3n2)nc1	4%	-27%	58	30*	-16%	-2%
COc1ccc(CCNC(=O)CSc2nnc(-c3ccccc3)c3ccccc23)cc1OC	-10%	-6%	-15	-1	52%	-2%
Cc1ccccc1NC1=C(Cl)C(=O)OC1OC(=O)c1ccccc1C (centres undefined)	20µM*	-8%	36	2	10µM*	-13%
C[C@@H]1CCCCO[C@@H](CN(C)C(=O)c2ccccc2)[C@@H](C)CN([C@H](C)CO)C(=O)c2cc(N(C)C)ccc2O1	/	-7%	/	/	/	/
COc1ccc(OC)c(S(=O)(=O)N2Cc3ccccc3CC2C(=O)Nc2nccs2)c1 (centres undefined)	?	11%	107*	64*	-18%	4%
Cc1ccc(CCNC(=O)C2CCCN(c3nnc(C)c4c(C)n(-c5ccccc5)nc34)C2)cc1 (centres undefined)	17%	/	/	/	/	/
O=C(COc1ccc(Cl)cc1)Nc1ccc(Cl)cc1C(=O)c1ccccc1	2%	/	/	/	/	/
SMILES	AmpC detergent	AMA1-RON2 inh	Shiga toxin inh	Cycloheximide cs	AmpC no deterg	SARS PLpro yeast
CCCNC(=O)c1csc(Nc2cccc3ccccc23)n1	-9%	0%	/	-2	-17%	-19%
COc1ccc(NS(=O)(=O)c2cc(NC(=O)C3=NN(c4ccccc4)C(=O)CC3)ccc2OC)cc1	/	-2%	/	/	100%	-1%
O=C(Cc1ccccc1)Nc1nc(-c2ccc(F)c(F)c2)cs1	-3%	-10%	42	14	-34%	-2%
Cc1ccc(O)c(C(=O)CC(=O)c2ccccc2Cl)c1	?	71%	81*	38*	-43%	-4%
CCCSc1nnc(NC(=O)Nc2ccc(C)cc2)s1	-2%	0%	17	2	-48%	0%
CCOC(=O)Cc1csc(NS(=O)(=O)c2ccc(NC(C)=O)cc2)n1	-19%	10%	-7	-2	-17%	0%
COc1ccccc1-n1cc(C(=O)NCC(=O)N2CCN(c3ccccn3)CC2)c2ccccc2c1=O	2%	4%	14	16*	30%	0%
Cc1ccc(SCC(=O)Nc2nccs2)cc1	-5%	-4%	71*	42*	-36%	-2%
Cc1ccc(C)c(OCc2cc(C(=O)N3CCOCC3)no2)c1	3%	5%	58*	49*	22%	-5%
COc1ccc(/C=N/NC(=O)CC(=O)N/N=C/c2ccc(OC)cc2)cc1	-15%	7%	18	5	-12%	0%
Cc1ccc(-n2c(C)cc(C(=O)COC(=O)c3ccc[nH]c3=O)c2C)cc1C	-11%	2%[11.6 µM]	67*	27*	?	-75%
CCc1ccc(-c2ccc(C(=O)C(F)(F)F)[nH]2)cc1	3%	0%	126*	64*	-7%	-3%
S=C(NCCc1ccccc1)NCc1cccs1	1%	12%	+	54*	-34%	12%
CCc1nnc(NC(=O)C2CCN(C(=O)NC3CCCCC3)CC2)s1	-5%	7%	-9	-3	51%	-7%
Cc1nc2c(C(=O)NCc3ccccc3Cl)c[nH]n2c(=O)c1Cl	-1%	2%	14	-4	?	-1%
Cc1ccc(-n2nc(-c3ccc(N)cc3)cc2N)cc1	?	-2%	61*	32*	24%	-20%
O=C(NCC1CC1)c1ccc2c3n(nc2c1)-c1ccccc1CO3	1%	-6%	92*	30*	-9%	-9%
Cc1[nH]c2ccccc2c1/C=C(\C#N)C(=O)NC(C)c1ccccc1 (centres undefined)	3%	-6%	-5	-3	-37%	-42%
Cc1ccc2nc(NC(=O)CSCC(=O)OCC(=O)c3ccccc3)sc2c1	-10%	20%	15	18*	-39%	25%
Cc1ccc(Sc2cc(C)nc(-c3ccccn3)n2)cc1	1%	5%	46	31*	62%	-15%
CN(C)C(=O)Oc1ccc2oc(=O)cc(-c3cc4ccccc4o3)c2c1	-11%	-14%	-13	-2	51%	-8%
Cc1ccccc1Nc1nc(N)nc(CSc2nnnn2C)n1	4%	2%	118*	48*	-13%	-7%
CCC(C(=O)N(C(C)C)C(C)C)c1ccccc1 (centres undefined)	1%	4%	/	/	-9%	0%
Cc1cccc(NC(=S)NCCc2ccccc2)c1C	?	2%	10	7	-27%	-7%
Nc1ccc(OCc2ccccc2)cc1	-11%	-9%	36*	17*	-28%	-9%
